What follows are sequences tested against GST-Hu-p50 (Homo sapiens, UniProt P19838 7-356) (assay: protein-binding microarray (PBM); PBM: ~300 nM protein, 6 mM HEPES pH 7.8, 80 mM KCl, 0.5 mM EDTA, 0.5 mM EGTA, 6% glycerol, 35 ng/ul poly-dIdC, 1% milk, 1 h, room temperature; Ap Aiptasia and Nv Nematostella (sea anemones) / Co Capsaspora / Aq Amphimedon (sponge) / Dm Drosophila / Hu human; RHD is the Rel homology domain; high values mean tight binding). Conditions: dsDNA, one strand shown.
GST-Hu-p50, sequence (P19838 7-356): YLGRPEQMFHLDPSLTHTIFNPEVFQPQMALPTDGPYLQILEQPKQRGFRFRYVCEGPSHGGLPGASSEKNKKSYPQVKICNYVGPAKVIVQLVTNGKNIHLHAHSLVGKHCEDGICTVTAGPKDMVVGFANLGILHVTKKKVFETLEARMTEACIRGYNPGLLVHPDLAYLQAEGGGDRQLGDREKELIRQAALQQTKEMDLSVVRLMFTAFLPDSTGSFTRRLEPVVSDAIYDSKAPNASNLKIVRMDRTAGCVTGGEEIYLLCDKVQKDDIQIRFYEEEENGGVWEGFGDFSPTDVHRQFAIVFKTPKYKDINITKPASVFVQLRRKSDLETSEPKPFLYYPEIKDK
For “CCGATTAACATCACGGGGAGTCCTGATGTTAATCGGGTCTTGATTCGCTTGACGCTGCTG”, the binding signal was 3.39 z-score. For “CCGATTAACATCAAGGACTTCCCTGATGTTAATCGGGTCTTGATTCGCTTGACGCTGCTG”, the binding signal was 2.42 z-score. Work on “CCGATTAACATCAATATTTCCCATGATGTTAATCGGGTCTTGATTCGCTTGACGCTGCTG” yielded a binding signal of 3.27 z-score. In the case of “CCGATTAACATCACACATTTCCCTGATGTTAATCGGGTCTTGATTCGCTTGACGCTGCTG”, the binding signal is reported as 3.2 z-score. In the case of “CCGATTAACATCAAATATTCCCATGATGTTAATCGGGTCTTGATTCGCTTGACGCTGCTG”, the binding signal is reported as 2.88 z-score. In the case of “CCGATTAACATCAGGGGGTACACTGATGTTAATCGGGTCTTGATTCGCTTGACGCTGCTG”, the binding signal is reported as 3.13 z-score. “CCGATTAACATCAGGGATTCACCTGATGTTAATCGGGTCTTGATTCGCTTGACGCTGCTG” gave a binding signal of 4.55 z-score. In the case of “CCGATTAACATCAGGGAATCCACTGATGTTAATCGGGTCTTGATTCGCTTGACGCTGCTG”, the binding signal is reported as 2.79 z-score. “CCGATTAACATCACCGCCCCACGTGATGTTAATCGGGTCTTGATTCGCTTGACGCTGCTG” showed a binding signal of 2.36 z-score. In the case of “CCGATTAACATCACGGAGTTCCCTGATGTTAATCGGGTCTTGATTCGCTTGACGCTGCTG”, the binding signal is reported as 1.87 z-score. “CCGATTAACATCAAGGTTTTCCCTGATGTTAATCGGGTCTTGATTCGCTTGACGCTGCTG” gave a binding signal of 4.23 z-score. For “CCGATTAACATCAGAAAATGCCCTGATGTTAATCGGGTCTTGATTCGCTTGACGCTGCTG”, the binding signal was 2.79 z-score. “CCGATTAACATCAAGGATTCCCGTGATGTTAATCGGGTCTTGATTCGCTTGACGCTGCTG” was tested, and the binding signal was 2.13 z-score. Sequence “CCGATTAACATCAGGCTATCCCCTGATGTTAATCGGGTCTTGATTCGCTTGACGCTGCTG” has a binding signal of 3.43 z-score.
